Source: PubChem BioAssay (Tox21)
Results filed as inconclusive are left out. A call without a number means that no potency is given here. Values without a mark were called inactive. The source made the active and inactive calls. Unless noted, the call rests on the fitted dose curve; in most records, active means well fitted curve in the direction sought with a large enough effect in the repeat runs; inconclusive means weak or mixed curves; inactive means no such curve, though single readings can be large; an effect the other way counts as inactive or inconclusive. Non-standard residues stand in square brackets, D forms with d. Residues, ends and D or L forms follow the SMILES beside them. pGlu = O=C1CC[C@@H](C(=O)O)N1

Experiments:
[1] = qHTS assay to identify aromatase inhibitors - cell viability counter screen (AID 743084);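 further: cells stimulated with testosterone during compound exposure; nearly all actives have a fitted effect of over 55% in size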; further: potency means the concentration at half of the fitted maximal effect
[2] = qHTS assay to identify small molecule that activate the aryl hydrocarbon receptor (AhR) signaling pathway - cell viability counter screen (AID 743086); further: nearly all actives have a fitted effect of over 45% in size; further: potency means the concentration at half of the fitted maximal effect
In short: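 Cytotoxicity counter screen: CellTiter-Fluor signal (30 min, 37 C) in 4000 HepG2 cells/well carrying the DRE-luciferase reporter, following 24 h compound exposure at 37 C.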

[3] = biological target: Peroxisome proliferator-activated receptor gamma (Homo sapiens) (UniProt P37231); test: qHTS assay to identify small molecule agonists of the peroxisome proliferator-activated receptor gamma (PPARg) signaling pathway (AID 743094; active means well fitted activation curve with a large enough effect in the signal ratio in the repeat runs, not every such curve was filed as active; the % refers to the signal ratio)
Chain of Peroxisome proliferator-activated receptor gamma (Homo sapiens) (P37231 whole entry, looked up): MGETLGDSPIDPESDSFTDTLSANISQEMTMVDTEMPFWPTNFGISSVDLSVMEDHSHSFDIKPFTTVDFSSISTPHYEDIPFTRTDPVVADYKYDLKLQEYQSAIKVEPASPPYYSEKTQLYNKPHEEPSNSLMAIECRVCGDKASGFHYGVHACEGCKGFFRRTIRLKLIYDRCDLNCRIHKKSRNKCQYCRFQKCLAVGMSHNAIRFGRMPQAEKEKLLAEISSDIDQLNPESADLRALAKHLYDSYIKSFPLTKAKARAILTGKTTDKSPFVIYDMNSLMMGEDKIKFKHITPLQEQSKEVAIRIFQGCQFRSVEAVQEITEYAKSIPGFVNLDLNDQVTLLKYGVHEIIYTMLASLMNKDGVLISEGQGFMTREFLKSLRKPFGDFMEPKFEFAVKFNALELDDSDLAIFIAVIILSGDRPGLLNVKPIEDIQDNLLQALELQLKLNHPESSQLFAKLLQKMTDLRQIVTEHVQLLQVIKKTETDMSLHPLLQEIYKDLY
In short: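 Compounds dissolved in DMSO were added to PPARg UAS-bla HEK293H cells for 17 h at 37C, and reporter expression was quantified by fluorescence intensity after 1 h with LiveBLAzer B/G FRET substrate.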

[4] = qHTS assay to identify small molecule phospholipidosis (PLD) inducers (AID 1259344; active means well fitted curve in the direction sought with a large enough effect; an effect the other way counts as inactive or inconclusive)
In short: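 Fluorescent phospholipid staining (LipidTOX Red) measured by automated microscopy in fixed HepG2 cells after 24 h treatment; nuclei counterstained with Hoechst 33342; amiodarone as reference inducer.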

[5] = biological target: Nuclear receptor subfamily 1 group I member 2 (Rattus norvegicus) (UniProt Q9R1A7); test: Rat pregnane X receptor (rPXR) activation by small molecules, qHTS assay (AID 1346983); conditions: rPXR luciferase reporter cells, One-Glo luminescence, 24 h; max activation: stronger effect = higher value; further: nearly all actives have a fitted effect of over 20% in size; further: potency means the concentration at half of the fitted maximal effect
Chain of Nuclear receptor subfamily 1 group I member 2 (Rattus norvegicus) (Q9R1A7 whole entry, looked up): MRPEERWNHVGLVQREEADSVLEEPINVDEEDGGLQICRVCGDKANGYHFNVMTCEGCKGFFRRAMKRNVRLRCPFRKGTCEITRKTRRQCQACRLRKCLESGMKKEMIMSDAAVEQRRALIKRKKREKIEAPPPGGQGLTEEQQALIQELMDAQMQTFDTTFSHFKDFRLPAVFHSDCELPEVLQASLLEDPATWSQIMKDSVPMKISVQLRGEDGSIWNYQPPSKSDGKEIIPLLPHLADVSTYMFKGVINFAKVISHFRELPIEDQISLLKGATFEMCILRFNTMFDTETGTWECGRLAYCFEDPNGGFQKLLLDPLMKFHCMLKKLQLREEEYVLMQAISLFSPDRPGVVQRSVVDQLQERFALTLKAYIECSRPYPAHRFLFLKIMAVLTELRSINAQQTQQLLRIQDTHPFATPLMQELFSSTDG
In short: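 Luminescent readout (One-Glo luciferase, 30 min room temperature) followed 24 hr compound treatment at 37 C of rPXR cells plated 2,000 per well and preincubated 5hr; qHTS format with compounds delivered in DMSO.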

[6] = biological target: Nuclear receptor subfamily 1 group I member 2 (Homo sapiens) (UniProt O75469); test: CYP3A4 induction through human pregnane X receptor (PXR) by small molecules, qHTS assay (AID 1346984); further: nearly all actives have a fitted effect of over 40% in size
In short: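 Readings come from a luciferase reporter: DPX-2 cells, which are HepG2 cotransfected with PXR and a CYP3A4-promoter construct, were exposed to test compounds for 24 h at 37C before One-Glo detection.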

[7] = biological target: Nuclear receptor subfamily 1 group I member 2 (Homo sapiens) (UniProt O75469); test: Human pregnane X receptor (PXR) activation by small molecules, qHTS assay (AID 1346985); further: nearly all actives have a fitted effect of over 40% in size; further: potency means the concentration at half of the fitted maximal effect
In short: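 DPX-2 cells (HepG2 co-transfected with a PXR response element and a CYP3A4-promoter luciferase construct) were seeded at 2,000 per well, rested 5 hr at 37C, then exposed to DMSO-dissolved compounds for 24 hr. Activation was read as luciferase luminescence.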

[8] = biological target: Aryl hydrocarbon receptor (Homo sapiens) (UniProt P35869); test: qHTS assay to identify small molecule that activate the aryl hydrocarbon receptor (AhR) signaling pathway (AID 743085); further: nearly all actives have a fitted effect of over 15% in size; further: potency means the concentration at half of the fitted maximal effect;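 on activation: HG2L7.5c1 human HepG2 liver cells with stably integrated DRE-driven firefly reporter; series mostly up to about 70 µM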
Chain of Aryl hydrocarbon receptor (Homo sapiens) (P35869 whole entry, looked up): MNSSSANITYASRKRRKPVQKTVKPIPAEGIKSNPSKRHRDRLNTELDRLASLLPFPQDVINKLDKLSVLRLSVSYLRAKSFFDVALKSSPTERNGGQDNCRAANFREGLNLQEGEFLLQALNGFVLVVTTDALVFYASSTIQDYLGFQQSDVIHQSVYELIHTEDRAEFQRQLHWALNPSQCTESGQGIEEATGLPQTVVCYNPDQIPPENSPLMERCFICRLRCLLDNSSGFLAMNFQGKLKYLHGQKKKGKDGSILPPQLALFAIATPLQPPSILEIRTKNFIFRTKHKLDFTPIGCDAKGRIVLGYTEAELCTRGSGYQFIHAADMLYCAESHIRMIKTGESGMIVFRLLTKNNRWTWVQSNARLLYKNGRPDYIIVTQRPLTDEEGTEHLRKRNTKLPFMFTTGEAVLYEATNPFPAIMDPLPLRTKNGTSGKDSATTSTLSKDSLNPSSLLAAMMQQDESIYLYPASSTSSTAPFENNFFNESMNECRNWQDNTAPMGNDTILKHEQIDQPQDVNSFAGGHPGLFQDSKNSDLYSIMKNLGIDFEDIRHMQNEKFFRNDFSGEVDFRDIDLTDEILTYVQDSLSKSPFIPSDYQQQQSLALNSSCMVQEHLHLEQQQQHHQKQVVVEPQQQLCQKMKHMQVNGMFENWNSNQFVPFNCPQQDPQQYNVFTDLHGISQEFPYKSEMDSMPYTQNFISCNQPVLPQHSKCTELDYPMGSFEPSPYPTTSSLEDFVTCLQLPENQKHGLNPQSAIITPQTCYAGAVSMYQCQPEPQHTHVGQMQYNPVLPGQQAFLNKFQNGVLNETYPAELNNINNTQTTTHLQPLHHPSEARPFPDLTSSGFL
In short: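 24 h compound exposure, 37C, HepG2-derived HG2L7.5c1 cells with DRE-responsive luciferase. Readouts: fluorescence viability, then luminescence at room temperature after 30 min.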

SMILES	Potency [1]	Potency [2]	Potency [3]	Potency [4]	max activation [5] [%]	Potency [6]	Potency [7]	Potency [8]	Potency [5]
O=C(CCCCCCCCCCCCC1CCCC1)Nc1ccc(S(=O)(=O)c2ccc(NC(=O)CCCCCCCCCCCCC3CCCC3)cc2)cc1	inactive	inactive	inactive	inactive	-2.51	inactive	inactive		
COc1c(O[C@@H]2O[C@H](CO)[C@@H](O)[C@H](O)[C@H]2O)cc2c(c1OC)-c1ccc(SC)c(=O)cc1[C@@H](NC(C)=O)CC2	inactive	inactive	inactive	inactive	-2.99	inactive	inactive		
COc1ccc(C2(C#N)CCC(C(=O)O)CC2)cc1OC1CCCC1 (stereo unspecified)	inactive	inactive		inactive	-0.133	inactive	inactive		
O=C1NCCN1c1ncc([N+](=O)[O-])s1	inactive	inactive	inactive	inactive	-1.52	inactive	inactive		
CC(C)(S)[C@@H](N)C(=O)O	inactive	inactive	inactive	inactive	-3.13	inactive	inactive		
CCC(Cc1c(I)cc(I)c(O)c1I)C(=O)O (stereo unspecified)	inactive	inactive		inactive	-2.63	inactive	inactive		
C=C1CC[C@H](O)CC1=C/C=C1\CCC[C@]2(C)[C@@H]([C@H](C)CCCC(C)(C)O)CC[C@@H]12	inactive	inactive		inactive	-20.1	inactive	inactive		
O=S(=O)(O)CCCS(=O)(=O)O	inactive	inactive	inactive	inactive	-2.5	inactive	inactive		
CC[C@H](C)[C@H](NC(=O)[C@H](Cc1ccccc1)NC(=O)[C@H](C)NC(=O)[C@H](CC(=O)O)NC(=O)[C@H](CCCCN)NC(=O)[C@H](CO)NC(=O)[C@@H]1CCCN1C(=O)[C@@H]1CCC(=O)N1)C(=O)NCC(=O)N[C@@H](CC(C)C)C(=O)N[C@@H](CCSC)C(N)=O ([pGlu]PSKDAFIGLM-NH2)	inactive	inactive	inactive	inactive	-3.14	inactive	inactive		
c1ccc2cc(C3=NCCN3)ccc2c1	inactive	inactive	inactive	inactive	-0.34	inactive	inactive		
CCOc1ccc(N=Nc2ccc(N)cc2N)cc1	21.1 µM (active)		inactive	inactive		inactive	inactive	0.944 µM (active)	3.16 µM (active)
CCCCCCCCCCCCOCCCN	inactive	inactive		inactive	-3.73	inactive	inactive		
O=C(O)c1cc(O)c2c(c1)[O][Bi][O]2	inactive	inactive		inactive	-0.194	inactive	inactive		
O=C(O)C1=C(CSc2nnnn2CS(=O)(=O)O)CS[C@@H]2[C@H](NC(=O)[C@H](O)c3ccccc3)C(=O)N12	inactive		inactive	inactive	-0.182	inactive	inactive	inactive	
O=C(OCc1ccccc1)c1cccnc1	inactive	inactive	inactive	inactive	6.76	inactive	inactive		
CC[C@H](C)[C@H]1O[C@]2(CC[C@@H]1C)C[C@@H]1C[C@@H](C/C=C(\C)[C@@H](O[C@H]3C[C@H](OC)[C@@H](O[C@H]4C[C@H](OC)[C@@H](O)[C@H](C)O4)[C@H](C)O3)[C@@H](C)/C=C/C=C3\CO[C@@H]4[C@H](O)C(C)=C[C@@H](C(=O)O1)[C@]34O)O2	inactive	inactive		inactive	-15.7	inactive		inactive	
CCCCC/C=C\C/C=C\C/C=C\CCCCC(=O)O	inactive	inactive		inactive	-0.879	inactive		inactive	
CC1=C[C@H](O)CC(C)(C)[C@H]1/C=C/C(C)=C/C=C/C(C)=C/C=C/C=C(C)/C=C/C=C(C)/C=C/C1=C(C)C[C@@H](O)CC1(C)C	inactive	inactive		inactive	0.35	inactive		inactive	
CN(C)C(=O)CCSC(SCCC(=O)O)c1cccc(/C=C/c2ccc3ccc(Cl)cc3n2)c1 (stereo unspecified)				inactive		inactive	8.91 µM (active)	1.88 µM (active)	4.47 µM (active)
CO[C@H]1C[C@@H]2CC[C@@H](C)[C@@](O)(O2)C(=O)C(=O)N2CCCC[C@H]2C(=O)O[C@H]([C@H](C)C[C@@H]2CC[C@@H](OCCO)[C@H](OC)C2)CC(=O)[C@H](C)/C=C(\C)[C@@H](O)[C@@H](OC)C(=O)[C@H](C)C[C@H](C)/C=C/C=C/C=C/1C	11.9 µM (active)	11.9 µM (active)		inactive	-9.27	inactive		inactive	
CC(C)N=c1cc2n(-c3ccc(Cl)cc3)c3ccccc3nc-2cc1Nc1ccc(Cl)cc1		inactive	inactive	inactive	-3.58	inactive	inactive	inactive	
